According to the supplement of paper PMC12350171:
Structures can show the parent of a compound that is named as a salt. A number with no mark means an inactive call.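 The calls were made as follows: active = AUC significantly below DMSO controls by Student t-fit with adjusted P under 0.01; inactive = not significantly reduced.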

Tested on: Haemophilus parainfluenzae
Test: growth AUC normalised to DMSO control (fraction of control); higher = less growth inhibition, active = hit call of the paper
Conditions: 20 µM
Outline: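 Pathogens were passaged twice under anaerobic conditions, then inoculated into pre-reduced mGAM plates at a starting OD578 of 0.01, with compound at 20 μM and 1% DMSO, and sealed with breathable membranes. For Haemophilus parainfluenzae, the medium was supplemented with hemin and NAD. OD578 was read every hour for 24 h in three biological replicates. Growth-curve AUC was calculated by the trapezoidal rule up to the exponential-to-stationary transition and normalised to DMSO controls on the same plate.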

Compound	growth AUC normalised to DMSO control
N[C@@H](Cc1ccc(O)c(O)c1)C(=O)O [Levodopa]	1.02
CCOCCn1c(N2CCCN(C)CC2)nc2ccccc21 [Emedastine difumarate]	1
CC(=O)O[C@]1(C(C)=O)CC[C@H]2[C@@H]3C=C(Cl)C4=CC(=O)[C@@H]5C[C@@H]5[C@]4(C)[C@H]3CC[C@@]21C [Cyproterone acetate]	1.01
CC(C)COCC(CN(Cc1ccccc1)c1ccccc1)N1CCCC1 (stereo not given) [Bepridil hydrochloride]	0.771
CN(C)CCC=C1c2ccccc2CCc2ccccc21 [Amitryptiline hydrochloride]	0.958
Clc1ccc(CSC(Cn2ccnc2)c2ccc(Cl)cc2Cl)cc1 (stereo not given) [Sulconazole nitrate]	1.08
Cc1onc(-c2ccccc2Cl)c1C(=O)N[C@@H]1C(=O)N2[C@@H]1SC(C)(C)[C@@H]2C(=O)O [Cloxacillin sodium salt]	0.914
Cc1ncc([N+](=O)[O-])n1CC(C)O (stereo not given) [Secnidazole]	0.937
C#C[C@]1(O)CC[C@H]2[C@@H]3CCC4=C(CCC(=O)C4)[C@H]3CC[C@@]21C [Norethynodrel]	0.989
CC(=O)NS(=O)(=O)c1ccc(N)cc1 [Sulfacetamide sodic hydrate]	1.03
O=C1NCCN1c1ncc([N+](=O)[O-])s1 [Niridazole]	0.392 (active)
OC(c1cc(C(F)(F)F)nc2c(C(F)(F)F)cccc12)C1CCCCN1 (stereo not given) [Mefloquine hydrochloride]	0.903
COc1c(O[C@@H]2O[C@H](CO)[C@@H](O)[C@H](O)[C@H]2O)cc2c(c1OC)-c1ccc(SC)c(=O)cc1[C@@H](NC(C)=O)CC2 [Thiocolchicoside]	0.996
Oc1ncnc2[nH]ncc12 [Allopurinol]	1.01
N=C(N)NS(=O)(=O)c1ccc(N)cc1 [Sulfaguanidine]	1.04
CCN(CCO)CCCC(C)Nc1ccnc2cc(Cl)ccc12 (stereo not given) [Hydroxychloroquine sulfate]	1
CC(=O)c1ccc(S(=O)(=O)NC(=O)NC2CCCCC2)cc1 [Acetohexamide]	0.971
CS(=O)(=O)OCCCCOS(C)(=O)=O [Busulfan]	1
C[C@@H]1[C@H](O)[C@@H](C)/C=C/C=C/C=C/C=C/C=C/C=C/C=C/[C@H](O[C@@H]2O[C@H](C)[C@@H](O)[C@H](N)[C@@H]2O)C[C@@H]2O[C@](O)(C[C@@H](O)C[C@@H](O)[C@H](O)CC[C@@H](O)C[C@@H](O)CC(=O)O[C@H]1C)C[C@H](O)[C@H]2C(=O)O [Amphotericin B]	1.09
COC(=O)[C@H]1[C@H]2C[C@@H]3c4[nH]c5cc(OC)ccc5c4CCN3C[C@H]2C[C@@H](OC(=O)c2cc(OC)c(OC)c(OC)c2)[C@@H]1OC [Reserpine]	1.07
Cc1cc(-c2ccccc2)nnc1NCCN1CCOCC1 [Minaprine dihydrochloride]	0.991
CC(C)NC(=N)NC(=N)Nc1ccc(Cl)cc1 [Proguanil hydrochloride]	0.973
CCCCOc1cc(C(=O)NCCN(CC)CC)c2ccccc2n1 [Dibucaine]	0.849
C[C@]12CC[C@@H]3c4ccc(O)cc4CC[C@H]3[C@@H]1CCC2=O [Estrone]	0.966
CC(CCc1ccccc1)NCC(O)c1ccc(O)c(C(N)=O)c1 (stereo not given) [Labetalol hydrochloride]	0.954
CN(Cc1cc(Br)cc(Br)c1N)C1CCCCC1 [Bromhexine hydrochloride]	1.04
CCN(CC)C(=O)Nc1ccc(OCC(O)CNC(C)(C)C)c(C(C)=O)c1 (stereo not given) [Celiprolol hydrochloride]	0.991
CCOc1ccc2c(c1)C(C)=CC(C)(C)N2 [Ethoxyquin]	0.94
COc1ccccc1OCC(O)CN1CCN(CC(=O)Nc2c(C)cccc2C)CC1 (stereo not given) [Ranolazine]	1.03
CC[C@H]1OC(=O)[C@H](C)[C@@H](O[C@H]2C[C@@](C)(OC)[C@@H](O)[C@H](C)O2)[C@H](C)[C@@H](O[C@@H]2O[C@H](C)C[C@H](N(C)C)[C@H]2O)[C@](C)(O)C[C@@H](C)CN(C)[C@H](C)[C@@H](O)[C@]1(C)O [Azithromycin]	0.0436 (active)
